Results from PubChem BioAssay (NCATS).
Inconclusive results are not listed. Active and inactive are the calls of the source. Unless noted, calls come from the whole dose curve; as a rule, active = well fitted curve in the direction sought with a large enough effect; inconclusive = small, poorly fitted or top-dose-only effect, or another doubt; inactive = no such curve, though single readings can be large; an effect the other way counts as inactive or inconclusive.

Columns and labels:
[1] = molecular target: Cytochrome P450 1A2 (Homo sapiens) (UniProt P05177); test: p450-cyp1a2 (AID 410; calls by dose curve; note: potency is the fitted concentration of half-maximal effect)
Sequence of Cytochrome P450 1A2 (Homo sapiens) (P05177 whole entry, looked up): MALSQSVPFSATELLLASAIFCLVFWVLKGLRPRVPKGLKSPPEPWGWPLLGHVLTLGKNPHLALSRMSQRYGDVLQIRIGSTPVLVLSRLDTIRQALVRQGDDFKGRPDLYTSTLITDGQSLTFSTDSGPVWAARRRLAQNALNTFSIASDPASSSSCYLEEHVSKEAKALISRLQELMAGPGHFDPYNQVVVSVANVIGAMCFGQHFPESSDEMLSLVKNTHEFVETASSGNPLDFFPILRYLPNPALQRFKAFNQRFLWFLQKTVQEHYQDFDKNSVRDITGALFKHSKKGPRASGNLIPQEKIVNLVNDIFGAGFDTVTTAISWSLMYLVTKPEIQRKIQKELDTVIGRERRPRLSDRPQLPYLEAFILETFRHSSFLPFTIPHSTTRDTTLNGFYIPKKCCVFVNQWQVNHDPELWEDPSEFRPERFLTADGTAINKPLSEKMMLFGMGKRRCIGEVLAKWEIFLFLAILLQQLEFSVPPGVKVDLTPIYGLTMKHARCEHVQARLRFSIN
In short: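 20nM CYP1A2, 100uM Luciferin-ME (=Km), 100mM KPO4; cpd 10 min RT; +NADPH regen, 60 min RT; stop/detect 20 min; luminescence. Normalized to furafylline 57 uM = full inhibition.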

[2] = molecular target: Glucocorticoid receptor (Homo sapiens) (UniProt P04150); test: GR-GFP Redistribution (AID 450;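 active = compounds whose dose series gives a full or clear partial fitted curve of increased nuclear translocation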; note: potency is the fitted concentration of half-maximal effect); conditions: U2OS GR-GFP nuclear translocation, laser cytometry, 2 h
Sequence of Glucocorticoid receptor (Homo sapiens) (P04150 whole entry, looked up, the tested form may be a part): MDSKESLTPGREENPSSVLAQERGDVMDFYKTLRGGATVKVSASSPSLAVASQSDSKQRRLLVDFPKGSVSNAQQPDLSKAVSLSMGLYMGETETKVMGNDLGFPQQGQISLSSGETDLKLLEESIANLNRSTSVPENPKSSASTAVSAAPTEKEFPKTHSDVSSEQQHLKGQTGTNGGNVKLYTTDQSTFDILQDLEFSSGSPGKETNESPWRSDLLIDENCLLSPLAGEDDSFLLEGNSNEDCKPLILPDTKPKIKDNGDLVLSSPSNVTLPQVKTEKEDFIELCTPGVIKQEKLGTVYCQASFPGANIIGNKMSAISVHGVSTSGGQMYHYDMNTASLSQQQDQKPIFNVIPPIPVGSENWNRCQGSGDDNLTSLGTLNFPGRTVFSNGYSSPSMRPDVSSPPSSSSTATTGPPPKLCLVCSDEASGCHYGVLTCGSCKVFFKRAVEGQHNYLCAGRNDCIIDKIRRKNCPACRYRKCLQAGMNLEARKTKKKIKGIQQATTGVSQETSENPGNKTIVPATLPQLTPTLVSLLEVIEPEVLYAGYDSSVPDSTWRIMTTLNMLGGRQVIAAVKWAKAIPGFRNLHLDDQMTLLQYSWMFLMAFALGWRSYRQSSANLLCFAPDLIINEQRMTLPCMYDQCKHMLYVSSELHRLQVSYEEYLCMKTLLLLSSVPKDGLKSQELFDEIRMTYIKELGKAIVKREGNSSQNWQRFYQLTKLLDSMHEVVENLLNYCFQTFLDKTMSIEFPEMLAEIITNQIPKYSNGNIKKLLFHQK

[3] = molecular target: Glucocorticoid receptor (Homo sapiens) (UniProt P04150); test: GR-EFC Redistribution (AID 451; calls by dose curve; note: potency is the fitted concentration of half-maximal effect); conditions: CHO-K1 GR-EFC translocation, beta-gal luminescence, 2 h
In short: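 CHO-K1 cells expressing nuclear EA and GR-ED fragments of b-gal; compounds titrated up to 46 uM final, 2 h at 37 C. GR nuclear translocation read as complemented b-gal luminescence after 1 h RT detection.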

[4] = molecular target: 3',5'-cyclic-AMP phosphodiesterase 4B (Homo sapiens) (UniProt Q07343); test: qHTS Assay for Inhibitors of PDE-IV (AID 607; active = well fitted activation curve with a large enough effect in the main read-out, with a control signal flat, not every such curve was filed as active; note: % of control where 0% means no effect)
Sequence of 3',5'-cyclic-AMP phosphodiesterase 4B (Homo sapiens) (Q07343 whole entry, looked up): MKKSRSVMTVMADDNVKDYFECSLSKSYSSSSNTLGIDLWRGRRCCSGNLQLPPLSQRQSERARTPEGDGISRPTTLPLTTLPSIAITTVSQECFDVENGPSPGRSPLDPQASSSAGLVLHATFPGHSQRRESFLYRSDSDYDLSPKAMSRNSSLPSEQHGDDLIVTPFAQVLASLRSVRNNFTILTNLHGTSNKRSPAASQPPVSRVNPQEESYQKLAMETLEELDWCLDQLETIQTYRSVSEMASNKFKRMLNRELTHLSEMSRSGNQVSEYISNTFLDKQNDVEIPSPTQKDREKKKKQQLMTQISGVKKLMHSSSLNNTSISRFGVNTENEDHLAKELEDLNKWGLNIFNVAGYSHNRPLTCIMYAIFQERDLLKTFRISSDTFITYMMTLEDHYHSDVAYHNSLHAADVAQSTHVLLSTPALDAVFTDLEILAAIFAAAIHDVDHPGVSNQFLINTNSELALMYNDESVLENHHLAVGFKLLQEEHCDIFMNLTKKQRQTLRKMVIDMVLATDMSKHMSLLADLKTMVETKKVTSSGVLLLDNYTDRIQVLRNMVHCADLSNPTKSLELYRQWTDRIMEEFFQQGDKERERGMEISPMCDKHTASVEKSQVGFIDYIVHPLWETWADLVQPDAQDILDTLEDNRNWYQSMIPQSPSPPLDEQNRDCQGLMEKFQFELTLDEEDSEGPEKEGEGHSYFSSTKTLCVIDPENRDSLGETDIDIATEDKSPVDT
In short: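 Live HEK293 cells with a modified cyclic nucleotide-gated (CNG) channel report intracellular cAMP via membrane-potential dye fluorescence (ex 535/em 590 nm). Endogenous PDE-IV was targeted. Compounds were tested at up to 22.9 uM final; RO 20-1724 100 uM served as control.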

[5] = molecular target: Cytochrome P450 2C9 (Homo sapiens) (UniProt P11712); test: qHTS Assay for Inhibitors and Substrates of Cytochrome P450 2C9 (AID 883); note: % is set by controls: 0 for no effect and ±100 for the full control effect; nearly all actives have a fitted effect of over 60% in size
In short: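 Human CYP2C9 (10nM) with Luciferin-H at 100uM (its KM) in 25mM KPO4; compound preincubated 10 min at 37C, then NADPH regeneration for 60 min at 37C. Luciferin read by luminescence after detection reagent; normalized to 57uM sulphaphenazole as full inhibition.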

[6] = molecular target: Cytochrome P450 3A4 (Homo sapiens) (UniProt P08684); test: qHTS Assay for Activators of Cytochrome P450 3A4 (AID 885); note: nearly all actives have a fitted effect of over 65% in size
Sequence of Cytochrome P450 3A4 (Homo sapiens) (P08684 whole entry, looked up): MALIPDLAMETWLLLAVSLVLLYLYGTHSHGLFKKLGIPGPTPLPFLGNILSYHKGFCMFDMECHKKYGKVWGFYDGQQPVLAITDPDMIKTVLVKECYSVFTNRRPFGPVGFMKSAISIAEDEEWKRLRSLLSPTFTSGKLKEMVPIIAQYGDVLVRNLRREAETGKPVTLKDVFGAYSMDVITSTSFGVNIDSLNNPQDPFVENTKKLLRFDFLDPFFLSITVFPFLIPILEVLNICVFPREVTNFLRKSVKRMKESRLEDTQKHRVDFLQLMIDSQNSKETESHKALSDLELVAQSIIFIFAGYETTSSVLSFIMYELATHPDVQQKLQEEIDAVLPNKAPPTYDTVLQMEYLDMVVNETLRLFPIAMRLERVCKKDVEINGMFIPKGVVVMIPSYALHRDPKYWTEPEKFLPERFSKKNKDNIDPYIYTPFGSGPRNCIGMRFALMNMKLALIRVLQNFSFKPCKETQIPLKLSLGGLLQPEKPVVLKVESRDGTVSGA
In short: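 Using 20nM recombinant human CYP3A4 in potassium phosphate (200mM), substrate Luciferin-PPXE at 25uM, luminescent luciferin detection followed a 60-min RT NADPH reaction; data scaled to 57 uM ketoconazole.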

[7] = molecular target: Ubiquitin carboxyl-terminal hydrolase 1 (Homo sapiens) (UniProt O94782); test: Inhibitors of USP1/UAF1: Pilot qHTS (AID 504865);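 note: rhodamine fluorescence freed from ubiquitin-rhodamine substrate followed over time; top concentration of the series differs between compounds; % is set by controls: 0 for no effect and ±100 for the full control effect; nearly all actives have a fitted effect of over 35% in size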
Sequence of Ubiquitin carboxyl-terminal hydrolase 1 (Homo sapiens) (O94782 whole entry, looked up): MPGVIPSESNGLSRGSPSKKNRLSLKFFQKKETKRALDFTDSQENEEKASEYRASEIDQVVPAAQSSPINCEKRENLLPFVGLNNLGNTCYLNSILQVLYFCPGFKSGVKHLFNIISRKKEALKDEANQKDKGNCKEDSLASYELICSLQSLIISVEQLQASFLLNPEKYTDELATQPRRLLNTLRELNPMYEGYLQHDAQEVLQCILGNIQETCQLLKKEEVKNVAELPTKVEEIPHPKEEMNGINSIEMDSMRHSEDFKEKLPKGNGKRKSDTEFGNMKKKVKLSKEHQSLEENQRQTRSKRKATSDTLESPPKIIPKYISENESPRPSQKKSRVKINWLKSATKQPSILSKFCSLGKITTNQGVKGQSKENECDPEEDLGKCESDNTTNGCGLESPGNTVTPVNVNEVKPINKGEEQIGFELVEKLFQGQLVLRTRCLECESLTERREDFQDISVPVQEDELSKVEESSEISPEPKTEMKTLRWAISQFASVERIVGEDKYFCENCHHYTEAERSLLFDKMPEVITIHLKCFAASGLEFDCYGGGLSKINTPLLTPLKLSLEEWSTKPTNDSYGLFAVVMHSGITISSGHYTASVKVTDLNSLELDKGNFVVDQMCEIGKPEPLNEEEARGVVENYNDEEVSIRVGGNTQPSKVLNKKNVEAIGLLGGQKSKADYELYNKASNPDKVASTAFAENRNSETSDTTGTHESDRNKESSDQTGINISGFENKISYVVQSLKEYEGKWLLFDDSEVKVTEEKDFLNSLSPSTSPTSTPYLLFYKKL
In short: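 1nM USP1/UAF1 + cpd, 15 min RT; start w/ Ub-Rho 150nM final; kinetic FL 480/540 nm, 6 reads q60 s. Buffer 50mM HEPES pH 7.8, 0.5mM EDTA, 1mM TCEP, 0.01% Tween-20, 0.1 mg/ml BSA.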

[8] = molecular target: DNA dC->dU-editing enzyme APOBEC-3G (Homo sapiens) (UniProt Q9HC16); test: qHTS for inhibitors of Vif-A3G interactions: Validation (AID 588379); note: 0% is about no effect
Sequence of DNA dC->dU-editing enzyme APOBEC-3G (Homo sapiens) (Q9HC16 whole entry, looked up): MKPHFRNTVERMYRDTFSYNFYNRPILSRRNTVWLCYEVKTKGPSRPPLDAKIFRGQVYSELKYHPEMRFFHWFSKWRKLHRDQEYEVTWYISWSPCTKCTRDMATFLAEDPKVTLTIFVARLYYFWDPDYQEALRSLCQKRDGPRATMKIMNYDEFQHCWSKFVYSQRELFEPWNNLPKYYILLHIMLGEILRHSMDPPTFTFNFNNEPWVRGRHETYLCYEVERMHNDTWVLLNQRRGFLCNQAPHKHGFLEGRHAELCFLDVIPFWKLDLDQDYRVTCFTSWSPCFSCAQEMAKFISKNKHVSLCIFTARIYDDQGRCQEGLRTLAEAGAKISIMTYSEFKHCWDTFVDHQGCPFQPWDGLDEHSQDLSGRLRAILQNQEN
In short: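 Yellow fluorescence (Ex 488, Em 500-530) of Vif-coexpressing HeLa A3G-eYFP cells, scanned by Acumen cytometer, reports blocked A3G degradation. Cells plated at 700/well overnight at 37 deg C before compound addition, then a further overnight compound incubation at 37 deg C.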

[9] = system: Zika virus NS2B-NS3 protease; test: Primary screen GU AMC qHTS for Zika virus inhibitors (AID 1347154);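 note: 0% = no-inhibitor control and -100% = no-enzyme control; nearly all actives have a fitted effect of over 70% in size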
In short: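 Unlinked Zika NS2B hydrophilic domain–NS3 protease complex at 25 nM in 10 mM Tris-HCl pH 8.0, 0.01% Tween 20, with an AMC peptide substrate. Fluorescence change (340/450 nm) over 15 min at room temperature, normalized to controls, fitted to 4-parameter Hill.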

[10] = molecular target: Mitogen-activated protein kinase 10 (Mus musculus) (UniProt Q61831); test: JNK3 AlphaScreen Assay (AID 530; active = well fitted curve in either direction with a large enough effect, not every such curve was filed as active;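 note: kinase came from lysate of stimulated human HepG2 cells; signal reports phosphorylation of biotinylated GST-cJun 1-79 at Ser73 with 10 µM ATP; series mostly up to about 57 µM; % is set by controls: 0 for no effect and ±100 for the full control effect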)
In short: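 HepG2 lysate (IL-1b/TNFa pre-activated) + biotin-GST-cJun 1-79 + anti-pSer73 cJun; cpd titration, 15 min RT; ATP 10 uM start; Tris pH 7.6, MgCl2, DTT, vanadate; beads in EDTA buffer; AlphaScreen.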

[11] = molecular target: Cytochrome P450 2D6 (Homo sapiens) (UniProt P10635); test: qHTS Assay for Inhibitors and Substrates of Cytochrome P450 2D6 (AID 891); note: potency is the fitted concentration of half-maximal effect; nearly all actives have a fitted effect of over 60% in size
Sequence of Cytochrome P450 2D6 (Homo sapiens) (P10635 whole entry, looked up): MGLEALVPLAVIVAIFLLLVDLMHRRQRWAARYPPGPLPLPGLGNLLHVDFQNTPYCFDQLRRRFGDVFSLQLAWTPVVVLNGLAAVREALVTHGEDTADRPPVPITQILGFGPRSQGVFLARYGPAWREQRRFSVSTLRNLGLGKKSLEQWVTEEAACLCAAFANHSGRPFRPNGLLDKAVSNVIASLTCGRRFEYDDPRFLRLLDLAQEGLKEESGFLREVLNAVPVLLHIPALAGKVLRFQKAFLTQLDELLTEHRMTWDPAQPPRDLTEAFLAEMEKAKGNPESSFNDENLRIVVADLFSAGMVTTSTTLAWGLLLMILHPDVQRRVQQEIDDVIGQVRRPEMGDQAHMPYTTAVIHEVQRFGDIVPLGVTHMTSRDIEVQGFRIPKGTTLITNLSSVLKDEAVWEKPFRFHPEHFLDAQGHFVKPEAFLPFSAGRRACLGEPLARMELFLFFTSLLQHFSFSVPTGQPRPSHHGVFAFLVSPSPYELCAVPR
In short: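 Luminescent read-out of luciferin formed by 5 nM human CYP2D6 demethylating 30 uM Luciferin-ME EGE (Km level) over 60 min at room temperature after NADPH regeneration addition. Data normalized to full inhibition by 1.43 uM quinidine.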

[12] = molecular target: Cytochrome P450 2C19 (Homo sapiens) (UniProt P33261); test: qHTS Assay for Inhibitors and Substrates of Cytochrome P450 2C19 (AID 899); note: potency is the fitted concentration of half-maximal effect; nearly all actives have a fitted effect of over 60% in size
In short: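 5 nM human CYP2C19 with 10uM Luciferin-H EGE (at KM) in 50mM KPO4, compound preincubated 10 min at 37C, then NADPH regeneration for 60 min at 37C. Luciferin read by luminescence after detection reagent; normalized to 57uM ketoconazole as full inhibition.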

[13] = molecular target: N-terminal Xaa-Pro-Lys N-methyltransferase 1 (Homo sapiens) (UniProt Q9BV86); test: Confirmatory qHTS for Inhibitors of N-terminal methyltransferase 1 (NTMT1): MTaseGlo Assay (AID 1645874);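 note: luminescence from SAH made as NTMT1 methylates SPKRIA peptide using SAM; series mostly up to about 100 µM; 0% = DMSO control and -100% = no-enzyme control; nearly all actives have a fitted effect of over 65% in size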
Sequence of N-terminal Xaa-Pro-Lys N-methyltransferase 1 (Homo sapiens) (Q9BV86 whole entry, looked up): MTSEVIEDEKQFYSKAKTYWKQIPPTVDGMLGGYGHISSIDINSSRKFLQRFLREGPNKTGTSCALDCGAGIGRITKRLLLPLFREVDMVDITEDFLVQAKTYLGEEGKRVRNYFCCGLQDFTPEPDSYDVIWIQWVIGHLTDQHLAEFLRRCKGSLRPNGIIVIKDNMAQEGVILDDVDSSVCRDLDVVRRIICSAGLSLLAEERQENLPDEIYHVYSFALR
In short: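 Room-temperature NTMT1 reaction, 30 min, with 100 uM SAM and 1 uM SPKRIA substrate; enzyme 125 nM. Read-out: MTase-Glo luminescence, normalized to no-enzyme and DMSO controls.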

[14] = Primary qHTS for inhibitors of nuclear receptor binding SET domain protein 2 (NSD2) in an isogenic RCH-ACV NSD2 p.E1099K mutant (9B) (AID 1645876); note: potency is the fitted concentration of half-maximal effect; nearly all actives have a fitted effect of over 70% in size
[15] = Primary qHTS for inhibitors of nuclear receptor binding SET domain protein 2 (NSD2) in an RCH-ACV wild type WT cells (2C) (AID 1645877); note: potency is the fitted concentration of half-maximal effect; nearly all actives have a fitted effect of over 70% in size
[16] = molecular target: Glutathione peroxidase 1 (Homo sapiens) (UniProt P07203); test: Primary qHTS Assay for Inhibitors of Recombinant Selenoprotein Glutathione Peroxidase 1 (GPX1) (AID 1845191); note: % is set by controls: 0 for no effect and ±100 for the full control effect; nearly all actives have a fitted effect of over 65% in size
Sequence of Glutathione peroxidase 1 (Homo sapiens) (P07203 whole entry, looked up): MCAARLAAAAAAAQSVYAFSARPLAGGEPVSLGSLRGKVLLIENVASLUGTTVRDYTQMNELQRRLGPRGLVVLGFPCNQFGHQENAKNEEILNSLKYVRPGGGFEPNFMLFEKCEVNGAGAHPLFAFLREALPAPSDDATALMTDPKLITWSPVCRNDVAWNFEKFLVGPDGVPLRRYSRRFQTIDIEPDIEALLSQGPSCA
In short: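 GR-coupled readout: NADPH consumption tracked by fluorescence, ex 340/em 450 nm, at t=0 and after 15 min at RT. Final mix 10 nM GPX1, 1 mM GSH, 0.5 mM CHP, 0.5 mM NADPH, 100 nM GR, 0.01% BSA, following 30 min enzyme–compound preincubation.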

[17] = molecular target: Phospholipid hydroperoxide glutathione peroxidase GPX4 (Homo sapiens) (UniProt P36969); test: Primary qHTS Assay for Inhibitors of Recombinant Selenoprotein Glutathione Peroxidase 4 (GPX4) (AID 1845192); conditions: outcome: dose series up to 50 µM unless noted; note: series mostly up to about 50 µM; % is set by controls: 0 for no effect and ±100 for the full control effect; nearly all actives have a fitted effect of over 65% in size
Sequence of Phospholipid hydroperoxide glutathione peroxidase GPX4 (Homo sapiens) (P36969 whole entry, looked up): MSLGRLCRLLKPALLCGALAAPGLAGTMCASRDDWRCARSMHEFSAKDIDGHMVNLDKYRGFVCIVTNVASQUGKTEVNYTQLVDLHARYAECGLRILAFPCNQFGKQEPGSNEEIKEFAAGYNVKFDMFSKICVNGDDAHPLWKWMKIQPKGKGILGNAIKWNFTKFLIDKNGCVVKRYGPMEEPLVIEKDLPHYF
In short: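 Steps: GPX4 plus compound, 30 min RT; add GR/GSH/NADPH master mix; start with cumene hydroperoxide; read 340/450 nm fluorescence at 0 and 15 min. Finals were 200 nM GPX4, 1 mM GSH, 0.5 mM CHP, 0.5 mM NADPH, 100 nM GR.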

[18] = qHTS drug screen for cell cycle checkpoint inhibitors in PARPi-resistant BRCA-mutant ovarian cancer cell lines. (AID 1963452; calls by dose curve); conditions: PEO1/OlaR viability, CellTiter-Glo luminescence, 96 h, stronger effect = lower value
In short: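 PEO1, PEO4 and PEO1/OlaR ovarian cancer cells, 600 per well, exposed 96 h at 37C to a dilution series. Viability read by CellTiter-Glo luminescence, normalized to DMSO and empty wells; activity summarized as Z-AUC.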

COc1ccccc1N1CCN(C[C@@H]2CN3C(=O)N(C)c4ccccc4C3=N2)CC1
inactive: Potency [2] > 46 µM | Potency [3] > 46 µM | Potency [4] | Potency [5] | Potency [6] | Potency [7] | Potency [8] | Potency [9]
active: Potency [1] 31.6 µM

OCCNCCCOc1cccc(Cl)c1Cl
active: Potency [1] 0.2 µM | Potency [11] 0.158 µM | Potency [12] 3.98 µM
inactive: Potency [2] > 46 µM | Potency [3] > 46 µM | Potency [10] | Potency [6] | Potency [7] | Potency [8] | Potency [9]

Clc1cccc(C=NC=Nc2cccc(Cl)c2)c1
inactive: Potency [2] > 46 µM | Potency [3] > 46 µM | Potency [7] | Potency [8] | Potency [9]
active: Potency [1] 0.631 µM

CC(=O)C1CCC2C3CCC4=CC(=O)CCC4(C)C3CCC12C (centres undefined)
-0.267: Z-AUC ([18]; measured here: PEO4 Z-AUC)
inactive: Potency [9] | Potency [13] | Potency [16] | Potency [17] | Z-AUC [18] -0.653
-0.604: Z-AUC ([18]; measured here: PEO1 parental Z-AUC)
active: Potency [14] 20.9 µM | Potency [15] 18.6 µM
